From PubChem
The entries come from a sample that favours hits as a whole.
BL2 CD40 inh: CD40 pathway inhibition in BL2 cells; inhibition, % at 10 µM; BL2 NF-kB luciferase reporter, CD40L-induced, 4 h; hit rate 0.94% among 83,000;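 active = mean inhibition of at least 50% with a set share of replicates also reaching that level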;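 also: 0% = neutral control wells and 100% = IKK inhibitor VII at 50 µM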
Active calls of the source: *; [ ] = dose if it differs, or a comment.

SMILES	BL2 CD40 inh
COc1cccc(NC(=O)C[C@H]2CC[C@H]3[C@H](COc4ccc(NC(=O)C5CCC5)cc4C(=O)N3C)O2)c1	-1.1
COc1ccc(NC(=O)Nc2ccc3c(c2)[C@@H]2C[C@@H](CC(=O)N4CCN(C)CC4)O[C@H](CO)[C@@H]2O3)cc1	-1.1[25 µM]
CN(C)C(=O)c1ccc(-c2ccc([C@H]3[C@H](CO)N4CCCCN(CC5CC5)C[C@@H]34)cc2)cc1	-5.1[25 µM]
CN(C)[C@@H]1CCc2[nH]c3ccc(NC(=O)c4ccc(F)cc4)cc3c2C1	-25.8[25 µM]
O=C(c1cccc(F)c1)N1C[C@@H]2[C@H](c3ccccc31)[C@H](CO)N2C(=O)c1ccccn1	14.8[25 µM]
CN(C)C(=O)c1cccc(-c2ccc3n(c2=O)C[C@H]2[C@H](CO)[C@@H](C(=O)NCC(F)(F)F)[C@@H]3N2C)c1	-7.7[25 µM]
O=C(c1ccccn1)N1C[C@@H]2[C@H](c3ccccc31)[C@@H](CO)N2C(=O)C1CCCC1	-26.0
CCC(=O)N1[C@H](C(=O)NC2CCCC2)[C@@H](CO)[C@@H]2Cn3c(ccc(C4=CCCC4)c3=O)[C@@H]21	1.9[25 µM]
COc1ccc2c3c(n(C)c2c1)[C@H](CO)N(C(=O)Cc1ccccn1)CC31CN(CC2CCCCC2)C1	3.5[25 µM]
COc1cccc(CN(C)C(=O)C23CC4CC(CC(NC(C)=O)(C4)C2)C3)c1OC	5.4
CCCCCCCCNC(C)C(O)c1ccc(SC(C)C)cc1 (stereo unspecified)	38.9*
N#C[C@H]1[C@H](c2ccccc2-c2ccc(F)cc2)[C@@H](CO)N1C(=O)NC1CCCCC1	30.5[25 µM]
C[C@@H]1CN([C@H](C)CO)C(=O)c2c(c3ccccc3n2C)-c2ccccc2CO[C@H]1CN(C)C(=O)Nc1cccc(Cl)c1Cl	54.1*[25 µM]
COc1ccc(CC(=O)OCC(=O)NCc2ccco2)cc1	5.1
O=C(c1cc(-c2ccc3c(c2)OCO3)on1)N1CCOCC1	48.3*
COc1ccc(C(=O)[C@H]2[C@H]3C(=O)N(c4ccccc4)C(=O)[C@H]3C3C=CC=NN32)cc1 (stereo partly specified)	-44.8
COCCNC(=O)[C@H]1[C@H](CO)[C@H]2Cn3c(cccc3=O)[C@H]2N1Cc1ccccc1OC	-0.5[25 µM]
COc1ccc(-c2ccc(C3[C@H]4CNC[C@@H]3N4S(=O)(=O)c3ccc(OC)cc3)cc2)cc1 (stereo partly specified)	-3.1
CC(C)NC(=O)N1[C@H](C#N)[C@@H](c2ccc(C#CC3CCCC3)cc2)[C@@H]1CO	-6.8
N#C[C@H]1[C@H](c2ccccc2-c2ccc(F)cc2)[C@H](CO)N1C(=O)NC1CCCCC1	12.8[25 µM]
CCCN(CC(=O)Nc1ccccc1OC)C(=O)c1ccccn1	-1.9
c1cc(-c2cnn3cc(-c4ccc(OCCN5CCCCC5)cc4)cnc23)ccn1	87.3*[25 µM]
COc1cccc(-c2cccc(-c3nc(C(=O)NCC(F)(F)F)cc4c3[C@@H](CCO)N([S@](=O)C(C)(C)C)C4)c2)c1	5.0
c1ccc(-c2ccc(C3[C@H]4CNC[C@@H]3N4Cc3ccccn3)cc2)cc1 (stereo partly specified)	-16.6
CC(=O)N1C[C@@H]2C(c3ccc(Br)cc3)[C@H](C1)N2S(C)(=O)=O (stereo partly specified)	0.2
SMILES	BL2 CD40 inh
O=C(Nc1nnc(C2CC2)s1)c1cc2ccccc2o1	-60.5
O=C1c2sc3nc4ccccc4n3c2C(=O)N1c1ccccc1Cl	51.6*
CC(C)NC(=O)Nc1cccc2c1O[C@H](CN(C)C)[C@@H](C)CN(C)C2=O	-2.5
C[C@@H]1CN([C@@H](C)CO)C(=O)c2ccccc2-c2ccccc2CO[C@@H]1CN(C)S(=O)(=O)c1cccc(F)c1	-3.4
c1cc(-c2ccc(C3[C@H]4CNC[C@@H]3N4CC3CCCC3)cc2)ccn1 (stereo partly specified)	6.4
c1ccc(-c2nnc(-c3ccccn3)nn2)nc1	49.2*
N#C[C@@H]1[C@H](c2ccccc2)[C@H](CO)N1S(=O)(=O)c1ccc(-c2ccccc2)cc1	20.6[25 µM]
C=C1C(=O)OC2C=C(CO)C3OC3C3OC3(C)CC(OC(=O)/C(=C/C)COC(C)=O)C12 (stereo unspecified)	100.6*
Cc1ccc(-c2ccc(C3[C@@H]4CN(C(=O)Nc5ccc(C(F)(F)F)cc5)C[C@H]3N4)cc2)cc1 (stereo partly specified)	24.9[25 µM]
Cc1cc(-c2nnc3n2N=C(c2ccc(-c4ccccc4)cc2)CS3)n[nH]1	19.1
CN1C(=O)c2cc(NC(=O)Nc3ccccc3Cl)ccc2OC[C@H]2O[C@H](CC(=O)O)CC[C@@H]21	-11.2[25 µM]
O=C(C1CCOCC1)N1CC(=O)N2[C@H](CO)[C@H](c3ccc(-c4cccnc4)cc3)[C@H]2C1	-11.9[25 µM]
CC(=O)N(C)C[C@H]1Oc2c(NC(=O)NC(C)C)cccc2C(=O)N(C)C[C@@H]1C	-1.9
O=C(N[C@H]1C=C[C@H](CC(=O)N2CCN(c3ccccc3)CC2)O[C@@H]1CO)c1ccccc1	-2.1[25 µM]
COc1ccc(C#Cc2ccc([C@H]3[C@@H](CO)N4CCCCN(C(=O)Nc5cccc(F)c5)C[C@H]34)cc2)cc1	21.7[25 µM]
C[C@@H]1CN([C@H](C)CO)C(=O)CCCn2nncc2CO[C@@H]1CN(C)Cc1ccccc1	-11.9
Cc1ccc(S(=O)(=O)N(C)C[C@H]2OCc3ccccc3-c3ccccc3C(=O)N([C@H](C)CO)C[C@H]2C)cc1	1.6
O=C(c1cc(-c2ccc3c(c2)OCO3)on1)N1CCN(c2ccccc2)CC1	-38.4
O=C(N/N=C/c1ccc2c(c1)OCO2)c1ccc2c(c1)OCO2	-62.3
C[C@H]1CCCCO[C@@H](CN(C)Cc2ccc(C(F)(F)F)cc2)[C@@H](C)CN([C@@H](C)CO)C(=O)c2cc(NC(=O)Nc3cccc4ccccc34)ccc2O1	18.1[25 µM]
CC(=NNC(=S)N1CCN(c2ccccn2)CC1)c1nccs1	77.7*
Cc1ccc(C)c(NC(=O)CN(C)C(=O)CSCc2c(C)noc2C)c1	28.8*
COc1ccc(OCC(=O)OCC(=O)NCc2ccco2)cc1	8.8
Cc1sc2ncnc(Sc3nnnn3-c3ccccc3)c2c1C	46.5*
c1ccc(C(O[C@@H]2CCCN(CCc3ccc4c(c3)OCO4)C2)c2ccccc2)cc1	-8.3[25 µM]
SMILES	BL2 CD40 inh
CN(C)/C=N/c1ncc(C(=O)c2ccc3ccccc3c2)s1	-44.8
COc1cccc(CN2C[C@@H]3N[C@H](C2)C3c2ccc(-c3ccncc3)cc2)c1 (stereo partly specified)	1.5[25 µM]
CC(=O)Nc1ccc(Sc2ccc([N+](=O)[O-])o2)cc1	86.3*
C[C@@H]1CN([C@H](C)CO)C(=O)Cc2cc(NS(=O)(=O)c3ccc(F)cc3)ccc2O[C@@H]1CN(C)Cc1ccncc1	2.8[25 µM]
O=C1N=C(N2CCOCC2)S/C1=C/c1ccc(-c2ccc(F)cc2)o1	-13.5
O=C1CC(c2cccs2)Sc2nc3ccccc3n21 (stereo unspecified)	-107.6
NC1=CC(=O)C(=O)c2ccccc21	-12.3
C[C@@H]1CN([C@@H](C)CO)C(=O)c2ccccc2-c2ccccc2CO[C@@H]1CN(C)Cc1cccc(C(=O)O)c1	-5.3[25 µM]
COC(=O)c1ccc2c(=O)[nH]c(COC(=O)c3c(-c4ccccc4)noc3C)nc2c1	28.8*
COc1ccccc1NC(=O)N(C)C[C@H]1OCc2ccccc2-c2ccccc2C(=O)N([C@H](C)CO)C[C@H]1C	-17.0
C[C@H]1CC(=O)N[C@@H](c2ccccc2)C/C=C\C[C@H](c2ccccc2)NC1=O	10.3[25 µM]
CCCSc1ncnc2sc(C)c(C)c12	8.3
O=C1CCN(Cc2ccc(Cl)cc2Cl)C(=O)N1	5.9
CS(=O)(=O)N1C[C@@H]2N[C@H](C1)C2c1ccc(-c2ccc(F)cc2)cc1 (stereo partly specified)	13.5
O=C(COc1cccnc1[N+](=O)[O-])Nc1ncc(Cl)cc1Cl	-15.1
C[C@@H]1CN([C@H](C)CO)C(=O)c2c(c3ccccc3n2C)-c2ccccc2CO[C@H]1CN(C)C(=O)Nc1cccc(C(F)(F)F)c1	38.4[25 µM]
O=C1NC2c3c(Cl)sc(Cl)c3C(=O)C2O1 (stereo unspecified)	55.5*
CN1c2ccc(-c3ccccc3F)cc2[C@@H]2[C@@H](CCN2C(=O)NC2CCCCC2)[C@H]1CO	-32.8
COc1ccc2c3c([nH]c2c1)[C@H](CO)NCC31CN(Cc2cc(F)ccc2F)C1	-10.2[25 µM]
Cc1ccc(-c2ccc([C@@H]3[C@H](CO)N4CCCCN(C(=O)c5ccc(F)cc5)C[C@@H]34)cc2)cc1	13.7
